The list is not random: actives were taken first. Their share in the collection is about 1.8%.
MEX-5 binding = C. elegans MEX-5 TCR-2 RNA binding activity; MEX-5/FITC-TCR2 RNA binding, fluorescence polarization; stronger effect = lower value; 300,000 compounds, 0.38% hits; Q9XUB2; activity score (negative = inhibition of binding), % at 10 µM; AID 1832;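 active = inhibition past about -25% in most replicates, and total fluorescence under double the plate's negative control median, limit read from the data; inconclusive = replicates evenly split on the limit, or fluorescence at least double controls; inactive = too little inhibition in most replicates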
eIF4H inh = inhibitors of RNA binding by human eIF4H; AID 2012; Q15056; 290,000 compounds, 0.94% hits; inhibition, % at 35 µM; eIF4H fluorescence polarization binding assay;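 note: calls also rest on retests at 20 µM and on dose response follow-up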
EBV gp42 block = blocks Epstein-Barr virus glycoprotein 42 binding. Fluorescence polarization binding assay, mP read-out. Q1HVG2. 220,000 compounds, 0.42% hits. inhibition, % (tested at 21.74 µM); in the data active = inhibition above about 50%
Target sequence (Q1HVG2 whole entry, looked up): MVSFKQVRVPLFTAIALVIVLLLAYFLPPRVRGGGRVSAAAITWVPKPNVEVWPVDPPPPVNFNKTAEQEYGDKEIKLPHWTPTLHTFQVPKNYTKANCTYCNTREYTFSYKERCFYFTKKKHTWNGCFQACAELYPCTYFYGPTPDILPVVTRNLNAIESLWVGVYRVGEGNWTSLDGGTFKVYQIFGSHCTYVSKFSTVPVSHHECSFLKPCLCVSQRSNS
PABP FP inh = blocks human PABP binding to poly(A) RNA; P11940; fluorescence polarization; 290,000 compounds, 1% hits; calls only at 35 µM;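 note: calls also rest on retests at 20 µM and on dose response follow-up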
PABP1 MLLE inh = blocks PAM2 peptide binding to the PABP1 MLLE domain. P11940. GST-MLLE / FITC-PAM2 fluorescence polarization. inhibition, % at 20 µM. 360,000 compounds, 0.36% hits. AID 588489; in the data active = inhibition above about 35%, passing the limit was not always enough
Of the large screens only hits and unclear results are named; the others gave an inactive call. Unless noted, the rule behind the calls is not given here.

CNc1ccc2ncc(-c3cccc(C(=O)N(C)C)c3)n2n1	none (no result: MEX-5 binding, eIF4H inh, EBV gp42 block, PABP FP inh)
COc1ccc(CC(N)c2csc(NC(=O)Nc3ccccc3-c3ccccc3)n2)cc1 (stereo not drawn)	none (no result: MEX-5 binding, eIF4H inh, EBV gp42 block, PABP FP inh)
Cc1nccc2oc(=O)c(NC(=O)c3ccc(Cl)cc3)cc12	none
CCC(=O)N1CCCC1(C)C(=O)Nc1ccc2nc(C)ccc2c1 (stereo not drawn)	none (no result: MEX-5 binding, eIF4H inh, EBV gp42 block, PABP FP inh)
CCOC(=O)CCC1(C(=O)OC)C(=O)CCCCCC=C1C(=O)OC (stereo not drawn)	none (no result: MEX-5 binding, eIF4H inh, EBV gp42 block, PABP FP inh)
C=C(C)C(=O)Nc1cccc(C2=NOC3(C2)C[C@@H](C(N)=O)N(C(=O)C2(C)CC2)C3)c1 (stereo partly drawn)	eIF4H inh 100, PABP FP inh active
N=c1c(S(=O)(=O)c2ccc(Cl)cc2)cc2c(=O)n3ccccc3nc2n1Cc1ccco1	eIF4H inh 73.4, PABP FP inh active (no result: EBV gp42 block)
Cc1ccc(F)c(S(=O)(=O)NC(=O)C2(C)CCN2C(=O)C/C=C/c2ccccc2)c1 (stereo not drawn)	none (no result: MEX-5 binding, eIF4H inh, EBV gp42 block, PABP FP inh)
N#CC(C(=O)NC1CCCCC1)c1nc2ccccc2nc1N1CCN(c2ccc(F)cc2)CC1 (stereo not drawn)	MEX-5 binding -76.2 (no result: PABP1 MLLE inh)
O=C1CCCC2=C1C(c1ccc(Cl)cc1)n1c(s/c(=C\c3ccc4ccncc4c3)c1=O)=N2 (stereo not drawn)	eIF4H inh 55.2, PABP FP inh active
O=C(CSc1nnc(-c2ccco2)c(-c2ccco2)n1)c1ccccc1	eIF4H inh 110, PABP FP inh active
O=C(N/N=C/c1ccc([N+](=O)[O-])o1)c1cc(-c2ccc(-c3ccccc3)cc2)nc2ccccc12	none
C=CCN1CN(S(=O)(=O)c2cccs2)c2nc3ccccc3nc21	eIF4H inh 82, PABP FP inh active (no result: MEX-5 binding)
CCCC(=O)N1CCC1(C)C(=O)Nc1cccc(F)c1 (stereo not drawn)	none (no result: MEX-5 binding, eIF4H inh, EBV gp42 block, PABP FP inh)
COc1cc(NC(=O)COc2ccc([N+](=O)[O-])cc2)ccc1NC(=O)c1ccco1	none (no result: MEX-5 binding, eIF4H inh, EBV gp42 block, PABP FP inh)
O=C(CSc1nc(-c2ccc(F)cc2)nc2c1Cc1ccccc1O2)Nc1cccc(C(=O)O)c1	EBV gp42 block 71
Cc1cc(C)c2c(N)c(C(=O)NCC3CCCCC3)sc2n1	PABP1 MLLE inh 39.7
Cc1cccc(N(CC(N)=O)C2SC(=O)N(c3ccccc3)C2=O)c1 (stereo not drawn)	PABP1 MLLE inh 40.9
CC(C)CN=Cc1c(O)c([N+](=O)[O-])cc2oc3c(c12)CCCC3	eIF4H inh inconclusive
CC(C)C(N)c1csc(Nc2ccc(S(C)(=O)=O)cc2)n1 (stereo not drawn)	none (no result: MEX-5 binding, eIF4H inh, EBV gp42 block, PABP FP inh)
CCOC(=O)c1cc2c(=O)n3ccccc3nc2n(Cc2ccco2)c1=NC(=O)c1ccccc1OCC	eIF4H inh 90.0
CC1CCN(S(=O)(=O)N2CCC(C(=O)NC(C)c3ccccc3)CC2)CC1 (stereo not drawn)	none (no result: MEX-5 binding, eIF4H inh, EBV gp42 block, PABP FP inh)
CC1CCCN(Cc2c(O)ccc3c2O/C(=C\c2ccco2)C3=O)C1 (stereo not drawn)	MEX-5 binding inconclusive, eIF4H inh 85, PABP FP inh active
N=c1oc2cc(O)ccc2cc1C(=O)Nc1nc2ccccc2s1	EBV gp42 block 54.5
O=C(NCc1cc(Cl)cc(Cl)c1)c1ccc2sc([C@H]3C[C@H](O)[C@@H](CO)O3)nc2c1	none (no result: MEX-5 binding, eIF4H inh, EBV gp42 block, PABP FP inh)
Cc1cc(C=O)c(C)n1-c1ccc(N2CCOCC2)c([N+](=O)[O-])c1	eIF4H inh 82, PABP FP inh active
CC1(C)N=C(SCC(=O)Nc2ccccc2)C(c2ccc(Cl)cc2)=N1	PABP1 MLLE inh 44
CC(=O)Nc1nc2n(n1)C(c1ccccc1)C=C(c1ccccc1)N2 (stereo not drawn)	PABP1 MLLE inh 58.7
CNC(=S)NCCc1ccc(OC)cc1	PABP FP inh active
CCOC(=O)c1cc2c(=O)n3ccccc3nc2n(C(C)C)c1=NC(=O)c1ccncc1	MEX-5 binding -32.0
Clc1ccc(Cn2ncc3c(N4CCN(c5ccccc5)CC4)ncnc32)cc1	none (no result: MEX-5 binding, eIF4H inh, EBV gp42 block, PABP FP inh)
COc1ccc(N)c2c1C(=O)c1ccccc1C2=O	none
CCc1nc2ccc(C(=O)N3CCN(C(=O)c4ccco4)CC3)cn2c1N(CCC(C)C)CCN(C)C	none (no result: MEX-5 binding, eIF4H inh, EBV gp42 block, PABP FP inh)
Cc1ccc(C(=O)N2CCC(N3CCC(C(=O)N4CCOCC4)CC3)CC2)cc1	none (no result: MEX-5 binding, eIF4H inh, EBV gp42 block, PABP FP inh)
Cc1cccc(NC(=O)CCc2nnc3ccc(NCc4ccco4)nn23)n1	eIF4H inh 80 (no result: EBV gp42 block)
O=C(NNC(=O)c1ccncc1)Nc1ccc([N+](=O)[O-])cc1	PABP FP inh active
N#CCSc1nnc(CNc2cccc(Cl)c2)o1	none
COc1cc(C2C=C(c3cccs3)Nc3ncnn32)cc(OC)c1OC (stereo not drawn)	eIF4H inh inconclusive, EBV gp42 block 105.4 (no result: MEX-5 binding)
CC1(C(=O)NS(=O)(=O)c2cccc(OC(F)F)c2)CCN1C(=O)c1cccc(F)c1 (stereo not drawn)	none (no result: MEX-5 binding, eIF4H inh, EBV gp42 block, PABP FP inh)
COCCNC(=O)C1(C)CCCN(Cc2csc(-c3ccc(Cl)cc3)n2)C1 (stereo not drawn)	none (no result: MEX-5 binding, eIF4H inh, EBV gp42 block, PABP FP inh)
O=C(Cn1c(=O)n(Cc2ccco2)c(=O)c2c3c(sc21)CCCCC3)Nc1ccccc1	eIF4H inh 78.1, PABP FP inh active
Cc1c(N2C(=O)c3ccc(Br)cc3C2=O)c(=O)n(-c2ccccc2)n1C	none
CC(Sc1ccc2c(c1)OCCO2)C(=O)Nc1ccc2c(c1)OCO2 (stereo not drawn)	none
COc1ccccc1CN(Cc1cc2cc3c(cc2[nH]c1=O)OCCO3)Cc1nnnn1Cc1ccco1	eIF4H inh 58, PABP FP inh active
O=C(Nc1cc2c(oc1=O)CCCC2=O)c1ccc(Cl)cc1	eIF4H inh 74, PABP FP inh active
Cc1ccc2nc(N3CCN(c4ccccc4F)CC3)c(C=O)c(=O)n2c1	PABP FP inh active
CC(=O)/C(N=Nc1nc2c([nH]1)c(=O)n(C)c(=O)n2C)=C(\C)O	MEX-5 binding -36, PABP1 MLLE inh 55
Cc1[nH]c2ccccc2c1C(=O)C(=O)NCc1nnnn1-c1ccc(F)c(F)c1	none (no result: MEX-5 binding, eIF4H inh, EBV gp42 block, PABP FP inh)
N#Cc1ccc(-c2cccnc2)nc1SCC(=O)Nc1sc2c(c1C#N)CCC2	none
COC(=O)C1=C(O)/C(=C\c2cc(C)n(-c3ccc(F)cc3)c2C)N=C1C	PABP FP inh active
O=C(Nc1cc(S(=O)(=O)Nc2ccc(Cl)cc2)ccc1N1CCCCC1)c1ccc(F)cc1Cl	PABP1 MLLE inh 43
COc1ccc(N(CCN2C(=O)c3ccccc3C2=O)C(=O)c2cccc([N+](=O)[O-])c2)cc1	eIF4H inh active, PABP FP inh active
CCC(=O)Nc1cccc(C2=NOC3(C2)C[C@@H](C(N)=O)N(C(=O)COc2ccc(Cl)cc2)C3)c1 (stereo partly drawn)	none
Nc1nc(Sc2ccc(C(F)(F)F)cc2[N+](=O)[O-])n[nH]1	none
Cc1cc(C(=O)C(C)Cl)c(C)n1Cc1ccco1 (stereo not drawn)	eIF4H inh 101, PABP FP inh active
CCN(C(=O)CN1C(=O)NC2(CCC(C)CC2)C1=O)C1CCCCC1 (stereo not drawn)	none (no result: MEX-5 binding, eIF4H inh, EBV gp42 block, PABP FP inh)
COc1cccc(CN(C)CCCn2cnc3c(SC)ncnc32)c1	none (no result: MEX-5 binding, eIF4H inh, EBV gp42 block, PABP FP inh)
COc1ccc(S(=O)(=O)N2CCN(CC(=O)NC(C)c3cccs3)CC2)cc1 (stereo not drawn)	none (no result: MEX-5 binding, eIF4H inh, EBV gp42 block, PABP FP inh)
CCCCn1c(N)c(C(=S)NC(=O)CC(C)C)c(=O)n(C)c1=O	PABP1 MLLE inh 41 (no result: MEX-5 binding)
O=C(NCc1ccccc1)c1ccc2nc(-c3ccco3)c(-c3ccco3)nc2c1	eIF4H inh 108, PABP FP inh active
C=CCNC(=O)C1CC(=O)N(c2ccc(OCc3ccccc3Cl)cc2)C1 (stereo not drawn)	none (no result: EBV gp42 block)
